The record followed here is PubChem BioAssay (Tox21).

The structures appear in SMILES notation. Unmarked numbers belong to inactive results. Inconclusive results are not listed. Calls of active or inactive are those of the source. Unless noted, the call rests on the fitted dose curve; in most records, active means well fitted curve in the direction sought with a large enough effect in the repeat runs; inconclusive means weak or mixed curves; inactive means no such curve, though single readings can be large; an effect the other way counts as inactive or inconclusive.

Assay [1] has as its target Estrogen receptor (Homo sapiens) (UniProt P03372). Briefly: qHTS assay to identify small molecule agonists of the estrogen receptor alpha (ER-alpha) signaling pathway in the presence of an antagonist (AID 1259383; calls by dose curve; further: top concentration of the series differs between compounds; nearly all actives have a fitted effect of over 15% in size). In short, it runs like this: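 Luminescent ERE-luciferase reporter, VM7Luc4E2 cells (endogenous ER-alpha); 10.0nM ICI-182,780 final; 15-point compound titration; 22hr at 37C; ONE-Glo, 30min RT.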
In general terms: Quantitative high-throughput screening tests each substance at several concentrations.

Assay [2] can be described thus: qHTS assay to identify small molecule agonists or antagonists of the thyroid stimulating hormone receptor (TSHR) signaling pathway - wild type cell line counter screen (AID 1259384; calls by dose curve). In short, it runs like this: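 Wild-type Hek293 cells, 800/well, 18 h at 37C, then compound with Ro20-1724 for 30 min RT. cAMP by HTRF (cAMP-d2/anti-cAMP cryptate), 1 h RT, fluorescence read. 15 concentrations, triplicates.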

The target of assay [3] is Thyrotropin receptor (Homo sapiens) (UniProt P16473). Briefly: qHTS assay to identify small molecule antagonists of the thyroid stimulating hormone receptor (TSHR) signaling pathway (AID 1259385; calls by dose curve; further: nearly all actives have a fitted effect of over 20% in size; further: potency means the concentration at half of the fitted maximal effect). Put shortly:
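TSHR-HEK293 cells (800/well) plated 18 h, then compounds with Ro20-1724 and TSH at 1.5 ng/mL final, 30 min at room temperature. cAMP quantified by HTRF (cAMP-d2/anti-cAMP-cryptate, 1 h); 15 concentrations in triplicate.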

The nature of assay [4]: qHTS assay to identify small molecule agonists of the estrogen receptor alpha (ER-alpha) signaling pathway in the presence of an antagonist - cell viability counter screen (AID 1259386).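 Further: cells exposed to compounds for 22 h at 37 °C before the viability read; nearly all actives have a fitted effect of over 30% in size.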 Further: potency means the concentration at half of the fitted maximal effect. Put shortly:
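Using estrogen-depleted VM7Luc4E2 cells, the 15-concentration compound series was applied together with 10.0nM ICI-182,780 and incubated 22hr at 37C/5% CO2. Cell viability was then scored by CellTiter-Fluor.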

The target in assay [5] is Progesterone receptor (Homo sapiens) (UniProt P06401). Description: qHTS assay to identify small molecule agonists of the progesterone receptor (PR) signaling pathway (AID 1346784; calls by dose curve; further: nearly all actives have a fitted effect of over 30% in size). In short, it runs like this:
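Agonist qHTS: compounds pinned onto 3,000 PR-UAS-bla HEK 293T cells per well in charcoal-stripped serum medium, 16hr at 37C, then beta-lactamase activity measured by LiveBLAzer FRET fluorescence after 2 hours at room temperature.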

Assay [6] in a line: qHTS assay to identify small molecule agonists of the progesterone receptor (PR) signaling pathway - cell viability counter screen (AID 1346799; calls by dose curve; further: nearly all actives have a fitted effect of over 45% in size). Put shortly: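 Cytotoxicity measured by CellTiter-Glo luminescence (30 min, RT) in the same wells as the PR beta-lactamase agonist read. Those HEK293T cells had 16 h compound treatment at 37 C in 2% charcoal-stripped FBS medium.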
A short description of assay [7]: qHTS assay to identify small molecule antagonists of the TGF-beta/Smad signaling pathway - cell viability counter screen (AID 1346824). Further: nearly all actives have a fitted effect of over 50% in size. In short, it runs like this: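 SBE-bla HEK 293T cells, incubated overnight, then compound plus 0.25 ng/mL TGF-beta1 (stock added) for 5 hr at 37 C. Viability was read in the same wells by CellTiter-Glo luminescence after 30 min at room temperature.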

Assay [8] in a line: qHTS assay to identify small molecule agonists of the TGF-beta/Smad signaling pathway - cell viability counter screen (AID 1346829). Further: nearly all actives have a fitted effect of over 45% in size. Further: potency means the concentration at half of the fitted maximal effect. In short, it runs like this: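 Luminescence from CellTiter-Glo, read after a 30 min room-temperature incubation, gives cell viability of SBE-bla HEK 293T cells treated 5 hr with compounds at 37 C.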
Assay [9] in a line: qHTS assay to identify small molecule agonists of the TGF-beta/Smad signaling pathway (AID 1346859; active means well fitted activation curve with a large enough effect in the signal ratio in the repeat runs, not every such curve was filed as active; the % refers to the signal ratio; further: series mostly up to about 77 µM). In short, it runs like this:
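Fluorescence (ex 405 nm; em 460 and 530 nm) was read 2 h after LiveBLAzer FRET substrate at RT. The preceding compound treatment of overnight-plated SBE-bla HEK293T cells lasted 5 h at 37 C.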

For assay [10], the target named is Thyrotropin-releasing hormone receptor (Homo sapiens) (UniProt P34981). Description: qHTS assay to identify small molecule antagonists of the thyrotropin-releasing hormone receptor (TRHR) signaling pathway (AID 1346877; active means well fitted inhibition curve with a large enough effect in the repeat runs, not every such curve was filed as active; further: series mostly up to about 51 µM). In short, it runs like this:
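Calcium signal in dye-loaded TRHR/HEK293 cells; compounds added 5 min before TRH (1 nM final); fluorescence monitored 3 min at 1 s steps.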

A short description of assay [11]: Human pregnane X receptor (PXR) small molecule agonists, qHTS cell viability counter screen (AID 1346977). Further: nearly all actives have a fitted effect of over 50% in size. Further: potency means the concentration at half of the fitted maximal effect. In short, it runs like this: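 Same-well viability read: CellTiter-Fluor added after 23 hr compound exposure, fluorescence measured 1 hr later. Cells were PXR-Luc HepG2 seeded at 2,000/well in 5% charcoal-stripped FBS medium, rested 5 hr before dosing at 37 C.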

A short description of assay [12]: Caspase-3/7 induction in HepG2 cells by small molecules, qHTS assay (AID 1346978). Further: nearly all actives have a fitted effect of over 15% in size. In short, it runs like this: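 Wild-type HepG2 cells, 2,000/well, settled 5 hr at 37 C and 5% CO2, then compound-treated for 17 hr; caspase-3/7 activity read by luminescent Caspase-Glo 3/7 after 30 min at room temperature.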
Assay [13] is described as follows: Caspase-3/7 induction in CHO-K1 cells by small molecules, qHTS cell viability counter screen (AID 1346979). Further: nearly all actives have a fitted effect of over 35% in size. Further: potency means the concentration at half of the fitted maximal effect. Put shortly:
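Cytotoxicity counter screen: CellTiter-Fluor added to compound-treated wild-type CHO-K1 cells at 16 h (37C, 5% CO2), fluorescence measured 1 h later; same wells as caspase-3/7 measurement.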

Assay [14] is described as follows: Caspase-3/7 induction in CHO-K1 cells by small molecules, qHTS assay (AID 1346980). Further: nearly all actives have a fitted effect of over 15% in size. Put shortly:
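Wild-type CHO-K1 cells exposed to compounds for 17hr at 37 C, 5% CO2. Caspase-3/7 activity then measured by Caspase-Glo 3/7 luminescence after 30min at room temperature.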

Assay [15] in a line: Caspase-3/7 induction in HepG2 cells by small molecules, qHTS cell viability counter screen (AID 1346981). Further: series mostly up to about 92 µM; nearly all actives have a fitted effect of over 30% in size. In short, it runs like this: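 After a 5-hr attachment period at 37 C and 5% CO2, wild-type HepG2 cells received compounds in DMSO. Sixteen hours later CellTiter-Fluor was dispensed and the fluorescent signal quantified after a further hour.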
Assay [16] is described as follows: qHTS assay to identify small molecule antagonists of the progesterone receptor (PR) signaling pathway - cell viability counter screen (AID 1346798). Further: nearly all actives have a fitted effect of over 50% in size. Further: potency means the concentration at half of the fitted maximal effect. In short, it runs like this:
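Cytotoxicity read as CellTiter-Glo luminescence (30 min, room temperature) in the same wells as the beta-lactamase readout. HEK293T PR-UAS-bla cells in charcoal-stripped 2% FBS received compound and R5020, then 16 h at 37C, 5% CO2.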

The target in assay [17] is Progesterone receptor (Homo sapiens) (UniProt P06401). Briefly: qHTS assay to identify small molecule antagonists of the progesterone receptor (PR) signaling pathway (AID 1346795; active means well fitted inhibition curve with a large enough effect in the signal ratio in the repeat runs, not every such curve was filed as active; the % refers to the signal ratio). Put shortly: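 Antagonist mode with agonist R5020 at 1 nM final and 16 hr incubation at 37C. Reporter was beta-lactamase driven by UAS in HEK293T (PR-UAS-bla), 2% charcoal-stripped serum; signal from LiveBLAzer FRET substrate, 2 hr at room temperature.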

The target of assay [18] is Thyrotropin-releasing hormone receptor (Homo sapiens) (UniProt P34981). Briefly: qHTS assay to identify small molecule agonists of the thyrotropin-releasing hormone receptor (TRHR) signaling pathway (AID 1346891; calls by dose curve; further: series mostly up to about 58 µM). In short, it runs like this:
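Agonist-mode intracellular calcium readout: kinetic fluorescence over 3 min at 1 s intervals after compound addition to TRHR-HEK293 cells (18 h seeded, 2 h dye-loaded at 37 C). Fifteen concentrations, triplicates.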

The target of assay [19] is Nuclear receptor subfamily 1 group I member 2 (Homo sapiens) (UniProt O75469). Briefly: Human pregnane X receptor (PXR) small molecule agonists, qHTS assay (AID 1346982). Further: potency means the concentration at half of the fitted maximal effect; nearly all actives have a fitted effect of over 35% in size. In short, it runs like this: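 Tox21 qHTS; PXR-Luc HepG2; compounds pinned from DMSO; 24 hr, 37 C; ONE-Glo luciferase detection, 30 min room temperature.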
Chain of Nuclear receptor subfamily 1 group I member 2 (Homo sapiens) (O75469 whole entry, looked up): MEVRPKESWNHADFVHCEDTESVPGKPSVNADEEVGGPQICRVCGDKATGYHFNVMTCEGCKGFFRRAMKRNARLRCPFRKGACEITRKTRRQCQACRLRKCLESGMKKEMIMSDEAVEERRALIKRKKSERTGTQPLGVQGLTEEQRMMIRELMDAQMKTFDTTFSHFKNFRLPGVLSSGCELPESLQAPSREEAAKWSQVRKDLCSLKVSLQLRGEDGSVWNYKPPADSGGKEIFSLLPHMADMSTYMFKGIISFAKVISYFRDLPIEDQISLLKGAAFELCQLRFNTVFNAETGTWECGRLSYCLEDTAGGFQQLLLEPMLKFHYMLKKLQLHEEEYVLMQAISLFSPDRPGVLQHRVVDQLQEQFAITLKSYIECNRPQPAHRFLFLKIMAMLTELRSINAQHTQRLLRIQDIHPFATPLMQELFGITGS

Chain of Progesterone receptor (Homo sapiens) (P06401 whole entry, looked up): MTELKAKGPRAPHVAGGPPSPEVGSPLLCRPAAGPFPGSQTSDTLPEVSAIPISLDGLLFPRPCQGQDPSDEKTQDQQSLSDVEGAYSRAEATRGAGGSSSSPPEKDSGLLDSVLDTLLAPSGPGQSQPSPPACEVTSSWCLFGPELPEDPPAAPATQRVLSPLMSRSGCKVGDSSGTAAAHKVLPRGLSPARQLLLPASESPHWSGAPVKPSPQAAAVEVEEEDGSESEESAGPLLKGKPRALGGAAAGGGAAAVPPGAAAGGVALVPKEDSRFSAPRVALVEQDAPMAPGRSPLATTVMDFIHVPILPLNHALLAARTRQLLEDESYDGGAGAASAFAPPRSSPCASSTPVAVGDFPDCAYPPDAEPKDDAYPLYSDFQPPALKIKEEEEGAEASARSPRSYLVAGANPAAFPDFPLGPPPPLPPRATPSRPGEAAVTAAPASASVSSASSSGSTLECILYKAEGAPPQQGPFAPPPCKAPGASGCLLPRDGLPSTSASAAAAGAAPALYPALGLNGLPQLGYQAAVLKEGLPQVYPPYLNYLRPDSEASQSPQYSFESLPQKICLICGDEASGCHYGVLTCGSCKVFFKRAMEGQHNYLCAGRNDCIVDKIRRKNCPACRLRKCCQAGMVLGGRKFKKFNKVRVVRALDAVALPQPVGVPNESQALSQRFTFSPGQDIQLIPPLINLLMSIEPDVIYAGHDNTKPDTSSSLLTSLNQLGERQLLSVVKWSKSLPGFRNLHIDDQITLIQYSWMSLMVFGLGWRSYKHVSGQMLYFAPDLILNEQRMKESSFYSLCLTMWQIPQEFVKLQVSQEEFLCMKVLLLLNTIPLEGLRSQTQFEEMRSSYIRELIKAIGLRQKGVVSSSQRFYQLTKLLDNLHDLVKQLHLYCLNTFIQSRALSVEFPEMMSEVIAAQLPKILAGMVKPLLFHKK
Chain of Thyrotropin-releasing hormone receptor (Homo sapiens) (P34981 whole entry, looked up): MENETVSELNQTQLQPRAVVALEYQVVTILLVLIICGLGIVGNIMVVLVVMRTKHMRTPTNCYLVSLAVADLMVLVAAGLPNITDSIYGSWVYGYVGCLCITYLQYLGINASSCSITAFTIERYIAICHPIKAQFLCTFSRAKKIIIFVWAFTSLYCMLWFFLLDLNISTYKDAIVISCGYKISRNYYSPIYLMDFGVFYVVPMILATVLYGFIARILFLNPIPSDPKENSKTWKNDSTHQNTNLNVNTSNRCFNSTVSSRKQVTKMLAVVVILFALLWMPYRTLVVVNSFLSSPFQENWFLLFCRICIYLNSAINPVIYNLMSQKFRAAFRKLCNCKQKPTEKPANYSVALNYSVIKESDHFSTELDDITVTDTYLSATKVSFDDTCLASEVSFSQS
Chain of Estrogen receptor (Homo sapiens) (P03372 whole entry, looked up): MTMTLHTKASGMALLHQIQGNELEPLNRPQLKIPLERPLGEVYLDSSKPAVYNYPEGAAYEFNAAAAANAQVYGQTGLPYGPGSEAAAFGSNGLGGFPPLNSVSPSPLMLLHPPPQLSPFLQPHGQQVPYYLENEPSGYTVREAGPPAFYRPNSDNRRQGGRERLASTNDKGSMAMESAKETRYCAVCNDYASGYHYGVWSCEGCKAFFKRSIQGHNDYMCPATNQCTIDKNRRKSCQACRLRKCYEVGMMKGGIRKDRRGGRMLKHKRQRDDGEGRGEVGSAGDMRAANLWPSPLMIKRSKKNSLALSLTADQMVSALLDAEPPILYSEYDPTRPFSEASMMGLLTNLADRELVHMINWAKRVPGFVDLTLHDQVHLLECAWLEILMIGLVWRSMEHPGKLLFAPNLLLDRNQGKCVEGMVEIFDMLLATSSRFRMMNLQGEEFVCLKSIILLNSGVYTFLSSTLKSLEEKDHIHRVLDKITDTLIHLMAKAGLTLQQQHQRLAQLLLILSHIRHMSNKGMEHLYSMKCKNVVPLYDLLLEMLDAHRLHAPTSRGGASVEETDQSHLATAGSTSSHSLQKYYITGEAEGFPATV
Chain of Thyrotropin receptor (Homo sapiens) (P16473 whole entry, looked up): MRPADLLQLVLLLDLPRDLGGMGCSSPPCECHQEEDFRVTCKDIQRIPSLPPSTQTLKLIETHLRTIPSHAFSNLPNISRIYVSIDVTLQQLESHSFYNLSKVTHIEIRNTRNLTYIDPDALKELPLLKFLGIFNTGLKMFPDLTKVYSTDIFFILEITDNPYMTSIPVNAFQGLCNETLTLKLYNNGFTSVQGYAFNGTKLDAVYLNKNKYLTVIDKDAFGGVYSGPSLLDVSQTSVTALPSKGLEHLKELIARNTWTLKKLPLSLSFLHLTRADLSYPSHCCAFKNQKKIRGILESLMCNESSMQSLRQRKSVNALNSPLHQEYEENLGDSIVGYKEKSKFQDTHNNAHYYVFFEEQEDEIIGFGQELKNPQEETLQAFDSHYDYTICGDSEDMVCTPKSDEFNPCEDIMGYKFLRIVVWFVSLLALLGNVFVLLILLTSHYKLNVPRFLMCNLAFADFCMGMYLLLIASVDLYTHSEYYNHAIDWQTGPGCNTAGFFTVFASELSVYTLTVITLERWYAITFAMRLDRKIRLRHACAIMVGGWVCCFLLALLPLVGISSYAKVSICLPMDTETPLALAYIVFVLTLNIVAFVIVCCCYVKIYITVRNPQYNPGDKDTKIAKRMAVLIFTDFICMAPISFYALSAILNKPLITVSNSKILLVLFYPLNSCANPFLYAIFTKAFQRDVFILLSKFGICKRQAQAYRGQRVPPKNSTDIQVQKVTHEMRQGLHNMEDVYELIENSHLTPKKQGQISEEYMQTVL

As to `C=Cc1ccc(O)c(OC)c1`, the Potency result in assay [1], in [2], in assay [3], in assay [4], in [6] and in assay [7] was “inactive” throughout. For the same compound, the Potency result in [8], in assay [10], in assay [11], in [12], in assay [13] and in assay [14] was “inactive” in each case. The Potency entry in assay [15] is “inactive”. Besides, the result in assay [5] and in assay [9] was inactive.

Regarding `Nc1c(Br)cc([N+](=O)[O-])cc1Br`, the Potency result in assay [1], in assay [4], in [16], in assay [6], in assay [7] and in assay [8] was “inactive” each time. The Potency result in [11], in assay [12], in assay [13] and in assay [14] was “inactive” each time. The result in assay [5] and in assay [9] was inactive.

With `COc1ccc(OC)c(N=Nc2c(O)ccc3ccccc23)c1`, the Potency result in assay [2], in assay [17], in [16], in [10], in assay [18] and in [12] was “inactive” in each case. The Potency entry in assay [14] was “inactive”. The Potency in assay [3] was 61.1 µM (active); in assay [4] it was 6.11 µM (active); in [8], 43.6 µM (active); in assay [11], 10.9 µM (active); in assay [13] it was 21.7 µM (active); in [19] it was 9.69 µM (active). For the same compound, the outcome in assay [5] and in assay [9] was inactive.

Consider `CC(C)=NNC(N)=S`, for which the Potency entry in [1], in assay [4], in assay [7], in [8], in assay [10] and in assay [18] was “inactive” throughout. For the same compound, the Potency result in [11], in assay [12], in assay [14] and in assay [15] was “inactive” each time. Further, the Potency in assay [16] is 21.7 µM (active). In assay [9], the compound was classed as inactive.
